# Screening results as filed in PubChem.
# HIF act – HIF pathway transcriptional activation; U2OS HRE-luciferase reporter, luminescence; normalized: DMSO 0%, desferrioxamine 100%; activation, % at 7.5 µM (by protocol); 300,000 compounds, 0.32% hits; AID 1910;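 active = mean activation of at least 10% of the iron chelator positive control signal, with at least half of replicates also reaching 10%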
# NPR1 activator – GC-A (human) enzyme activation; HEK293 GC-A cells, cGMP TR-FRET, EC30 ANP; 0% at EC30 ANP, 100% saturating ANP; P16066; 370,000 compounds, 0.14% hits; activation, % at 10 µM; in the data active = activation above about 40%
# KLK7 zymogen act – proKLK7 (human) activation, primary screen; activation, % at 7 µM; purified proKLK7, EDANS-DABCYL substrate fluorescence; 100% is mature enzyme control, 0% vehicle; P49862; 370,000 compounds, 0.9% hits;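 active = activation above the mean of all tested compounds plus 3 SD, computed per campaign excluding outliers beyond control limits, cut at about 13% in these data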
# NPR2 activator – GC-B (human) receptor activation. P20594. AID 1920062. 370,000 compounds, 0.11% hits. activation, % at 10 µM. HEK293-GC-B cells, CNP EC30, cGMP TR-FRET; 0% at EC30 CNP, 100% saturating CNP;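 active = activation at 10 µM reaching about 35% in either raw or pattern-adjusted values, limit read from the data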
# Target sequence (P20594 whole entry, looked up): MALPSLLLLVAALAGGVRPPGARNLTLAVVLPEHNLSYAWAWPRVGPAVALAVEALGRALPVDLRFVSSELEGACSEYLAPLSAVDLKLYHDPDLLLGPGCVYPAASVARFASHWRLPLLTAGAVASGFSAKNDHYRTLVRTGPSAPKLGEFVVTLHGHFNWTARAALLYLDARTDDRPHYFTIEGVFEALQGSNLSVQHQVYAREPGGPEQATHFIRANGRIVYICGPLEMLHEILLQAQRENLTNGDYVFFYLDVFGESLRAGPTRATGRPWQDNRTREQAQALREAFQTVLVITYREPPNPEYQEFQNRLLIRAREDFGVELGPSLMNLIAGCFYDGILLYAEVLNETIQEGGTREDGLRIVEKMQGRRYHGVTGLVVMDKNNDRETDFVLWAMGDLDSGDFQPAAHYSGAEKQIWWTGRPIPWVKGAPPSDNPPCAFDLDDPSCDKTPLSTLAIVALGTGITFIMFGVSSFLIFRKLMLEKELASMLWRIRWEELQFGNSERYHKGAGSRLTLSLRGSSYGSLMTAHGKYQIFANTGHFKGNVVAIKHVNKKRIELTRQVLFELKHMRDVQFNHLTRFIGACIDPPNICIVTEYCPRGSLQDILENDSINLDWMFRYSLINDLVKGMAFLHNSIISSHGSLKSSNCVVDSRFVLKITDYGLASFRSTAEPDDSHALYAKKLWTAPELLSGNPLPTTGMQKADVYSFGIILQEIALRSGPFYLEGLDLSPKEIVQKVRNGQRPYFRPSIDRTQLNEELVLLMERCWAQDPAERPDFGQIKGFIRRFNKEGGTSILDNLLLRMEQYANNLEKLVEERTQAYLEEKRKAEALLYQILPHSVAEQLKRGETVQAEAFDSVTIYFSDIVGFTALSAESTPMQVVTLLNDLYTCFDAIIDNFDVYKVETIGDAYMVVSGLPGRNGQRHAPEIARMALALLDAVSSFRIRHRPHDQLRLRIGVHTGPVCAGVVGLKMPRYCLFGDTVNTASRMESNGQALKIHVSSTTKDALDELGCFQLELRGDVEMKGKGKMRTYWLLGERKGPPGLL
# proKLK7 act conf – proKLK7 activation, confirmation; shares compounds with KLK7 zymogen act; purified proKLK7, EDANS-DABCYL substrate fluorescence; scaled: vehicle 0, mature enzyme 100; activation, % at 7 µM; 3,200 compounds, 68% hits; AID 686949;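 active = activation, as change over the incubation, above the mean of all tested compounds plus 3 SD, cut at about 13% in these data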
# EDANS-DABCYL int – fluorescence interference counter-screen for KLK7 activators; AID 686952; shares compounds with KLK7 zymogen act; 3,200 compounds, 80% hits; activation, % at 7 µM; EDANS-DABCYL substrate fluorescence interference, no enzyme, 4 h; solvent 0%, active enzyme control 100%;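 active = activation above the all-compound mean plus 3 SD, ignoring values outside control-based bounds, cut at about 4.8% in these data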;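 note: value is the 4 h activation minus the activation read at time zero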
# EDANS interf – counter-screen for kallikrein-7 activators: EDANS-DABCYL interference, dose response | shares compounds with KLK7 zymogen act | EDANS-DABCYL peptide fluorescence interference, no enzyme | EC50, µM | 250 compounds, 20% hits | AID 720493;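 active = compounds that raise the fluorescence signal in this interference counterscreen, with EC50 at or below 10 µM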;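 note: intact quenched peptide substrate alone read at 355 nm excitation and 520 nm emission; signal is fluorescence gain from T0 to T4 after four hours at room temperature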
# An asterisk follows results filed as active; . = no result given. A selection: hits, their analogues and other compounds. The true share with any hit is near 1.3%.
SMILES,HIF act,NPR1 activator,KLK7 zymogen act,NPR2 activator,proKLK7 act conf,EDANS-DABCYL int,others
CCN(CC)c1ccc2cc(C(C)=O)c(=O)oc2c1,2,2,0,0,.,.,
COc1nc(N=C(N)N)nc2ccc(C)cc12,-1,11,17*,3,6,9.5*,
Cn1c(=O)c2c(-c3ccccc3)n(-n3cnnc3)cc2n(C)c1=O,1,-4,14*,-4,1,6.8*,
CCN1CCN(S(=O)(=O)c2ccc3c4c(cccc24)C(=O)N3CC)CC1,.,0,56*,6,44*,46*,
COC(=O)[C@H](CC(C)C)N(CCCc1cn(Cc2ccccc2)nn1)S(=O)(=O)c1ccc(F)cc1Br,.,-4,0,6,.,.,
COc1ccc(-c2cc(C(=O)NC3CC3)c3ccccc3n2)cc1,0,3,42*,4,25*,15*,EDANS interf=>70
CCCCCCCCNS(=O)(=O)CC1NCc2cc(OC)ccc21 (stereo not given),.,1,-1,3,.,.,
COc1cc(C(=O)N/N=C(\C)c2ccccn2)cc(OC)c1OC,0,0,0,3,.,.,
CCc1c(C)c2ccc(O)c(CN3CCCC3)c2oc1=O,-3,1,38*,9,59*,63*,
COc1ccc(OC)c(/C=N/NC(=O)C(=O)N2CCCCCC2)c1,-1,-2,51*,1,48*,45*,
COc1cc2c(cc1OC)CN(CC(=O)NC(=O)NCc1ccco1)CC2,-1,0,48*,7,14*,14*,
C=CCNC(=O)c1cc2c(=O)n3ccccc3nc2s1,2,7,52*,-2,59*,69*,
O=C(CSc1nc2ccccc2nc1N1CCOCC1)N1CCN(S(=O)(=O)c2cccc([N+](=O)[O-])c2)CC1,.,-7,0,-13,.,.,
Cc1cc(C)c2c(N)c(C(=O)Nc3nccs3)sc2n1,0,18,120*,2,-3,-11,
CC1(C)Oc2ccc3ccc(=O)oc3c2[C@@H](O)[C@H]1O,.,0,3,0,.,.,
CC(C)C[C@@H](CO)N1Cc2nnn(Cc3ccccc3)c2-c2ccccc2S1(=O)=O,.,-2,1,3,.,.,
COc1cc([N+](=O)[O-])cc2sc(NC(=O)C(C)(C)C)nc12,1,21,-1,-3,.,.,
Cc1cc(=O)oc2c(CN3CCOCC3)c(O)ccc12,.,4,100*,-4,74*,65*,
Nc1ccc2c(c1)[nH]c(=O)c1cc(N)ccc12,.,-9,99*,-9,61*,71*,
CC(C)[C@@H]1C(=O)N[C@H](Cc2cn(S(=O)(=O)c3ccccc3)c3ccccc23)C(=O)N1C,.,-2,.,-3,.,.,
CC(C)C12CN3CC(C(C)C)(CN(C1)C3c1ccc3c(c1)OCO3)C2=O (stereo not given),0,-15,0,-11,.,.,
COC(=O)CN1C(=O)[C@H]2[C@@H](c3ccc(C)o3)N3C(=O)CN(CCO)C(=O)[C@@]3(Cc3ccccc3)[C@H]2C1=O,0,1,-1,12,.,.,
Nc1nc2nccc(-c3ccc(Cl)cc3)n2n1,.,5,57*,1,70*,85*,
COCCN1C=C(C(=O)OC)C(c2ccccc2Cl)C(C(=O)OC)=C1,0,-3,42*,3,-31,-12,
CCC(Oc1ccc2c(=O)c(-c3ccccc3OC)coc2c1)C(=O)OCc1ccccc1 (stereo not given),0,4,1,2,.,.,
SMILES,HIF act,NPR1 activator,KLK7 zymogen act,NPR2 activator,proKLK7 act conf,EDANS-DABCYL int,others
CC(=O)N[C@@H](C)CCc1ccc(Oc2ccc(OC(C)C)nc2)cc1,.,4,.,1,.,.,
CC(C)(C)C(=O)Oc1ccc2cc(-c3ccc4ccccc4n3)c(=O)oc2c1,0,6,7,4,.,.,
FC(F)(F)c1cc(-c2ccccc2)nc2ncnn12,0,3,1,0,.,.,
CC(C)c1ccc2[nH]c3c(c2c1)CCCC3=O,0,8,14*,10,-5,-3,
CCCCCCN1CCS(=O)(=O)N(Cc2ccc(Cl)cc2)C(C(=O)OC)C1 (stereo not given),.,-1,0,0,.,.,
COc1ccc(-c2ccnc3cc(C(=O)O)nn23)cc1,0,2,13*,-3,34*,32*,
CCn1c(SCC(=O)Nc2ccccc2-c2ccccc2)nnc1-c1cnccn1,.,-1,0,0,.,.,
COc1ccc(N(CC(=O)Nc2cccc(C(=O)O)c2)S(=O)(=O)c2c(C)noc2C)cc1,.,-1,17*,-2,-1,0,
CCN1C(=O)c2cccc3c(S(=O)(=O)NCC4CCCO4)ccc1c23 (stereo not given),0,6,57*,5,71*,66*,
CCOc1ccc(-c2cc(C(=O)N3CCN(C)CC3)c3ccccc3n2)cc1,2,0,31*,7,49*,33*,EDANS interf=>70
O=C(NC1CC1)c1cccc(-c2cncc3nccn23)c1,.,2,16*,-2,7,11*,
CCCOc1ccc(/C=C2\SC(N)=NC2=O)cc1OC,0,0,18*,6,0,-2,
O=S(=O)(c1ccc(Cl)s1)N1CCC(c2nc3ccccc3o2)CC1,.,-4,1,-8,.,.,
Cc1sc2nc(COC(=O)CNC(=O)c3ccccc3Cl)[nH]c(=O)c2c1C,.,0,0,-8,.,.,
CCc1cc(=O)oc2cc(C)cc(OCC(=O)N3CCC(C(=O)O)CC3)c12,0,1,16*,-5,19*,19*,
Cc1cccn2c(=O)c3cc(C(=O)NC4CCS(=O)(=O)C4)sc3nc12 (stereo not given),0,12,22*,0,53*,43*,EDANS interf=>70
COc1ccc(OC)c(/C=N\NC(=O)c2ccc(=O)n(C)c2)c1,-22,6,16*,1,12,10*,
Cn1c(=O)cc(OCCCC(=O)Nc2cc(C(F)(F)F)ccn2)c2ccccc21,.,-4,.,-11,.,.,
COc1ccc(S[C@]2(C(=O)N3CCCC3)CC(=O)N(C(=O)C3CC3)[C@@H]2c2ccc(OC)cc2)cc1,.,-3,0,-3,.,.,
Nc1nc2ncccc2cc1C(=O)NC1CCCCC1,.,1,24*,-5,20*,25*,
Cc1ccc(NC(=O)CSc2nnc(-c3cccnc3)n2Cc2ccco2)c(C)c1,.,1,0,-2,.,.,
